Assay results published in PubChem BioAssay (NCATS).
Results filed as inconclusive are left out. Active and inactive are the calls of the source. Unless noted, the call rests on the fitted dose curve; in most records, active means well fitted curve in the direction sought with a large enough effect; inconclusive means small, poorly fitted or top-dose-only effect, or another doubt; inactive means no such curve, though single readings can be large; an effect the other way counts as inactive or inconclusive.

Experiments:
[1] = target: Lysosomal acid glucosylceramidase (Homo sapiens) (UniProt P04062); test: Glucocerebrosidase-p2 (AID 348; in the data active means potency below about 10 µM; further: potency means the concentration at half of the fitted maximal effect); conditions: purified GBA, blue fluorogenic substrate, 40 min
Chain of Lysosomal acid glucosylceramidase (Homo sapiens) (P04062 whole entry, looked up): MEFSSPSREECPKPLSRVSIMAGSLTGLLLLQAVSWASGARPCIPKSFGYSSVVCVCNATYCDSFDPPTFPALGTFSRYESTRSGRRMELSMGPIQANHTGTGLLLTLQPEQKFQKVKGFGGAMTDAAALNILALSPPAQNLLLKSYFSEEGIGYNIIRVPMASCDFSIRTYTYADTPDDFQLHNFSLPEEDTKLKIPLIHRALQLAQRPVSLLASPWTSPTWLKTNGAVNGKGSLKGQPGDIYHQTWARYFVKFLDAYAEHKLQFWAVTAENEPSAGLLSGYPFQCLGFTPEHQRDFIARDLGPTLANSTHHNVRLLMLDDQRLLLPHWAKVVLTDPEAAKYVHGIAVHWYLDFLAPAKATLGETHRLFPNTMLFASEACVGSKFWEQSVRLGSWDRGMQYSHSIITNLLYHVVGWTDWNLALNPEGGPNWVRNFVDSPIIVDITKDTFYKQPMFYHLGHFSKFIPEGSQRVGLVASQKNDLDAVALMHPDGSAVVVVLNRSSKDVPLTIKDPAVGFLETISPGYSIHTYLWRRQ
Procedure, shortened: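 Normal human glucocerebrosidase (0.2 nM) with blue fluorogenic substrate (80 uM final) in citrate/phosphate pH 5.9 with 10mM sodium taurocholate, 0.01% tween-20; 40 min RT, NaOH/glycine stop; fluorescence Ex 365/Em 440; AC50 from a titration from 0.6 nM upwards.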

[2] = target: Cytochrome P450 2C19 (Homo sapiens) (UniProt P33261); test: qHTS Assay for Inhibitors and Substrates of Cytochrome P450 2C19 (AID 899); conditions: recombinant CYP2C19, luciferin-H EGE luminescence; series mostly up to 57.1 µM; further: nearly all actives have a fitted effect of over 60% in size
Chain of Cytochrome P450 2C19 (Homo sapiens) (P33261 whole entry, looked up): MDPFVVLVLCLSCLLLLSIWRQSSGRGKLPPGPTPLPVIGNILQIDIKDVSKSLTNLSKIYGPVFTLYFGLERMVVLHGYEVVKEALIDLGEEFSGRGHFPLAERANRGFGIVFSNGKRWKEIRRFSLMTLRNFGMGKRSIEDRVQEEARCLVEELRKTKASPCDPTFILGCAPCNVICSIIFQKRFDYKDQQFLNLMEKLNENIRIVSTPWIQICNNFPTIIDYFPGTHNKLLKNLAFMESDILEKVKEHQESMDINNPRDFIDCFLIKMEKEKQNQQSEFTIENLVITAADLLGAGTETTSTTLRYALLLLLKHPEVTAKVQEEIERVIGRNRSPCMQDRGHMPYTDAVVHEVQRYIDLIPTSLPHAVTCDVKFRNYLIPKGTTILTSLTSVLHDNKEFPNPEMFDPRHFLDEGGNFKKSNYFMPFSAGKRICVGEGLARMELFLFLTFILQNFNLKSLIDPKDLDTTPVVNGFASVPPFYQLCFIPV
Procedure, shortened: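 Signal comes from luciferase acting on luciferin released by CYP2C19-mediated hydroxylation of Luciferin-H EGE, 10uM (KM). Assay mix: 5nM enzyme, 50mM KPO4; 60 min at 37C with NADPH regeneration. Data normalized against 57uM ketoconazole.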

7G8 = test: qHTS profiling for inhibitors of Plasmodium falciparum proliferation (AID 504749); further: nearly all actives have a fitted effect of over 60% in size; conditions: P. falciparum in erythrocytes, SYBR Green DNA, 72 h; series mostly up to 12.8 µM
Procedure, shortened: (§1)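 SYBR Green fluorescence (ex 485 nm, em 535 nm) reports parasite DNA after 72 h compound exposure of infected red cells at 0.3% parasitemia, 2.5% hematocrit; signal normalized to 0.29 uM artemisinin and vehicle wells.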

CP265 = test: as above; conditions: P. falciparum in erythrocytes, SYBR Green DNA, 72 h; series mostly up to 12.8 µM
Procedure, shortened: as §1

CP268 = test: as above; conditions: P. falciparum in erythrocytes, SYBR Green DNA, 72 h; series mostly up to 28.7 µM
Procedure, shortened: as §1

CP335 = test: as above; conditions: P. falciparum in erythrocytes, SYBR Green DNA, 72 h; series mostly up to 12.8 µM
Procedure, shortened: as §1

ICS = test: as above; conditions: P. falciparum in erythrocytes, SYBR Green DNA, 72 h; series mostly up to 28.7 µM
Procedure, shortened: as §1

JCK = test: as above; conditions: P. falciparum in erythrocytes, SYBR Green DNA, 72 h; series mostly up to 28.7 µM
Procedure, shortened: as §1

PAD = test: as above; conditions: P. falciparum in erythrocytes, SYBR Green DNA, 72 h; series mostly up to 28.7 µM
Procedure, shortened: as §1

PC15 = test: as above; conditions: P. falciparum in erythrocytes, SYBR Green DNA, 72 h; series mostly up to 28.7 µM
Procedure, shortened: as §1

PC26 = test: as above; conditions: P. falciparum in erythrocytes, SYBR Green DNA, 72 h; series mostly up to 28.7 µM
Procedure, shortened: as §1

SC27B = test: as above; conditions: P. falciparum in erythrocytes, SYBR Green DNA, 72 h; series mostly up to 28.7 µM
Procedure, shortened: as §1

TAB113 = test: as above; conditions: P. falciparum in erythrocytes, SYBR Green DNA, 72 h; series mostly up to 28.7 µM
Procedure, shortened: as §1

W2 = test: as above; conditions: P. falciparum in erythrocytes, SYBR Green DNA, 72 h; series mostly up to 12.8 µM
Procedure, shortened: as §1

[3] = target: Cytochrome P450 3A4 (Homo sapiens) (UniProt P08684); test: qHTS Assay for Activators of Cytochrome P450 3A4 (AID 885); conditions: recombinant CYP3A4, Luciferin-PPXE luminescence, 60 min; series mostly up to 57.1 µM; further: nearly all actives have a fitted effect of over 65% in size
Chain of Cytochrome P450 3A4 (Homo sapiens) (P08684 whole entry, looked up): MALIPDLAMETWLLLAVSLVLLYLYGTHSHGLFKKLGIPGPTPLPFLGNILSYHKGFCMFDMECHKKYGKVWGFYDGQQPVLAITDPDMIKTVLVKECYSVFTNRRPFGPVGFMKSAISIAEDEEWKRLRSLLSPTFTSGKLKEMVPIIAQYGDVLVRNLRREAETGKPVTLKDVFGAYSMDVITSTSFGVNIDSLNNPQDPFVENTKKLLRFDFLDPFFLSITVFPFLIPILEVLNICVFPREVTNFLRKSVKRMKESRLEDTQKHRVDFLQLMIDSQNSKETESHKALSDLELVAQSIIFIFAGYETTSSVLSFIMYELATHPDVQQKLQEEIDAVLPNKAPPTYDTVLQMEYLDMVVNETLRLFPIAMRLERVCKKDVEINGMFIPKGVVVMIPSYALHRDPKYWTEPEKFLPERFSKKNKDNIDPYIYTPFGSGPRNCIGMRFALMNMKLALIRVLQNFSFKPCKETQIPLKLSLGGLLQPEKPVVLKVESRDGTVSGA
Procedure, shortened: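 Activators are scored by enhanced luminescence from CYP3A4 conversion of luciferin-PPXE (25uM, equal to KM) to luciferin, after 60 min at RT with an NADPH-regenerating system.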

CP260 = test: qHTS profiling for inhibitors of Plasmodium falciparum proliferation (AID 504749); further: nearly all actives have a fitted effect of over 60% in size; conditions: P. falciparum in erythrocytes, SYBR Green DNA, 72 h; series mostly up to 28.7 µM
Procedure, shortened: as §1

DIV14 = test: as above; conditions: P. falciparum in erythrocytes, SYBR Green DNA, 72 h; series mostly up to 28.7 µM
Procedure, shortened: as §1

[4] = Confirmation and Secondary Assay for Modulators of Hemoglobin Beta Chain Splicing at IVS2 654 locus (AID 910); conditions: HeLa EGFP-654 splicing reporter, GFP fluorescence, 48 h; series mostly up to 46.1 µM;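 further: HeLa cells stably carrying EGFP split by mutant beta-globin IVS2-654 intron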
Procedure, shortened: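 HeLa cells stably expressing EGFP interrupted by β-globin IVS2-654 intron, seeded overnight in Opti-MEM/2% FCS, then treated 2 days at 37 °C. Restored splicing read as total peak GFP intensity per well by laser scanning cytometry (488 nm excitation, 500–520 nm emission); 500 nM antisense PNA as control.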

[5] = Confirmation and Secondary Assay for Modulators of Hemoglobin Beta Chain Splicing at IVS2 705 locus (AID 930); conditions: HeLa EGFP-705 splicing reporter, GFP fluorescence, 48 h; series mostly up to 46.1 µM;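 further: HeLa cells stably expressing the EGFP-705 splicing reporter; GFP fluorescence per well restored by corrected splicing of the IVS2-705 intron in EGFP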
Procedure, shortened: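 HeLa cells stably carrying EGFP interrupted by mutant beta-globin intron 2 (IVS2-705) treated 2 days at 37C with compound; 500 nM antisense PNA as control. Correct splicing read as total peak GFP intensity per well by laser-scanning cytometry.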

Measured: Potency

c1cnc(N2CC3(CCNCC3)C2)nc1
inactive: [1] > 11.4 µM

N#Cc1ccc(CN2CC3(CCNCC3)C2)cc1
inactive: [1] > 11.4 µM

Cc1nc2cnc(N3CCNCC3)nc2n(C)c1=O
inactive: [1] > 11.4 µM | [2]

C#CCN(C)[C@@H](C)Cc1ccccc1
not listed: [1] | [2] | [3] | CP260 | DIV14 | [4] | [5]
inactive: all other assays above

N#Cc1ccc(CN2CC[C@@]3(CCCNC3)C2)cc1
inactive: [1] > 11.4 µM | [3]

O=C(c1csnn1)N1CCC[C@@]2(CCN(Cc3ccncc3)C2)C1
inactive: [1] > 11.4 µM

CN(C)C(=O)Oc1cc(OC(=O)N(C)C)cc([C@@H](O)CNC(C)(C)C)c1
not listed: [1] | [3] | [4] | [5]
inactive: all other assays above

c1csc(CN2CC3(CCNCC3)C2)n1
inactive: [1] > 11.4 µM

CC(C)NC(=O)N1CCC2(CCNCC2)CC1
inactive: [1] > 11.4 µM

CNC[C@H](O)c1ccc(O)cc1
not listed: [1] | [3] | [4] | [5]
inactive: all other assays above

O=C(Oc1ccccc1)N1CCC2(CC1)CCN(C(c1ccccc1)c1ccccc1)CC2
inactive: [1] > 11.4 µM

CC[C@@H]1[C@@H]2C[C@H]3[C@H]4N(C)c5ccccc5[C@@]45C[C@@H]([C@@H]2[C@@H]5O)N3[C@H]1O
inactive: CP260 | CP265 | CP268 | CP335 | JCK | PC26 | SC27B | TAB113

COc1ccc(NC(=O)N2CCC3(CC2)CCN(C(=O)Oc2ccccc2)CC3)cc1
inactive: [1] > 11.4 µM

O=C(O)CNCP(=O)(O)O
inactive: [1] > 11.4 µM | [4] | [5]

C[C@H]1CN(C2CCC(C#N)(c3ccc(F)cc3)CC2)CC[C@@]1(C(=O)O)c1ccccc1 (stereo not given in full)
not listed: [1] | [2] | [3] | [4] | [5]
inactive: all other assays above

COc1cc2c(c(OC)c1OC)-c1ccc(O)c(=O)cc1[C@H](N)CC2
inactive: [3]

C=C1C/C(=C\C)C(=O)O[C@@H]2CCN3CC=C(COC(=O)[C@@]1(C)O)[C@H]23
inactive: [3] | [2]

CCC[C@@](C)(COC(N)=O)COC(=O)NC(C)C
inactive: [2]

NCC[C@H](O)C(=O)N[C@H]1C[C@@H](N)[C@@H](O[C@H]2O[C@@H](CN)[C@@H](O)[C@@H](O)[C@@H]2N)[C@@H](O[C@H]2O[C@@H](CO)[C@@H](O)[C@@H]2O)[C@@H]1O
not listed: [1] | [2] | TAB113 | [3] | [4] | [5]
inactive: all other assays above
